# Assay outcomes (PubChem BioAssay)
# Shown are actives, neighbours in structure and some others; about 1.6% of the full set was active somewhere.
# Mito fusion yeast: qHTS Assay for Small Molecule Inhibitors of Mitochondrial Division or Activators of Mitochondrial Fusion. S. cerevisiae fusion-defective mutant growth rescue, CellTiterGlo 48 h. Potency, µM (titrated, usually from 46.1 µM), without a hit: at the top dose growth rescue (activation), usual class: activators. hit rate 0.23% among 320,000. AID 485298, 2010; also: % of control where 0% means no effect; nearly all actives have a fitted effect of over 45% in size
#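 Luminescent cell viability in 1536-well qHTS format served as the measure of rescued growth in ts fusion-mutant S. cerevisiae cultured on non-fermentable YPEG for 48 hours at 37C.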
# ALOX12 inh: Primary qHTS assay for inhibitors of human arachidonate 12S-lipoxygenase (ALOX12): Round 2 | Polyunsaturated fatty acid lipoxygenase ALOX12 (Homo sapiens), P18054 | purified 12hLO, xylenol orange hydroperoxide absorbance | Potency, µM (top dose mostly 108 µM), for the others: top-dose activity change, negative = inhibition, usual class: inhibitors | hit rate 1.1% among 580,000; also: % is scaled to controls: 0 for no effect and ±100 for the full control effect
# Target sequence (P18054 whole entry, looked up): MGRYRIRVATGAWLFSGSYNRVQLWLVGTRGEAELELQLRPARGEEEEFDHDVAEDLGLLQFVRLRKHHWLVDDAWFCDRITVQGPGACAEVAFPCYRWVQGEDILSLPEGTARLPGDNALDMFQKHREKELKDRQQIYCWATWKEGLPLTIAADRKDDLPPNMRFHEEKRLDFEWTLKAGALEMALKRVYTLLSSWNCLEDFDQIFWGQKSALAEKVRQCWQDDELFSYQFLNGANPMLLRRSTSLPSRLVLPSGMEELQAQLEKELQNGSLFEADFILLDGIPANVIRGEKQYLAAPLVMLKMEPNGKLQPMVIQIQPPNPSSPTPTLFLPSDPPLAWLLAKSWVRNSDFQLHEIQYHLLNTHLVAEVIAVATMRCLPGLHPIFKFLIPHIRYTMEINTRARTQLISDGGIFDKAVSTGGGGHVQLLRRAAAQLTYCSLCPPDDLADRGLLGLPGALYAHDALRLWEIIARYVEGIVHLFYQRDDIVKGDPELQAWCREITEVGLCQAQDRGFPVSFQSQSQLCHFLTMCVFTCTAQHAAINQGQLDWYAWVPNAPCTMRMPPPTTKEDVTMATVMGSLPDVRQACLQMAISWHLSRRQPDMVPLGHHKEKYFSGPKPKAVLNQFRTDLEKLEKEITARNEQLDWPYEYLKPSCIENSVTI
#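 Hydroperoxide product was detected by ferrous iron/xylenol orange as the 573 to 405 nm absorbance ratio. Arachidonic acid at 40 uM (final) was turned over for 30 min at room temperature by 150 nM human 12hLO, pH 7.0 Hepes buffer, after 15 min compound preincubation.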
# gsp antagonist: qHTS for Antagonists of gsp, the Etiologic Mutation Responsible for Fibrous Dysplasia/McCune-Albright Syndrome: qHTS; gsp-mutant cells, cAMP HTRF, 30 min; Potency, µM (top dose mostly 76.9 µM), for inactives: at the highest dose activity change, negative = inhibition, usual class: inhibitors; hit rate 0.4% among 340,000; calls by dose curve; cell line not stated here;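 also: intracellular cAMP measured with PDE inhibitor Ro 20-1724 present during compound exposure; % is scaled to controls: 0 for no effect and ±100 for the full control effect; nearly all actives have a fitted effect of over 65% in size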
#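 HTRF cAMP read-out (cAMP-d2 plus anti-cAMP antibody-K in lysis buffer, 30 min RT). Before lysis, cells are exposed to compounds with […] for 30 min at 37C in DPBS containing Ca/Mg, BSA and Tween 20.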
# gsp ag: qHTS for Agonist of gsp, the Etiologic Mutation Responsible for Fibrous Dysplasia/McCune-Albright Syndrome: qHTS. gsp mutant cells, cAMP HTRF, 30 min. Potency, µM (titrated, usually from 76.9 µM), inactives show at the top dose activation (cAMP increase), actives largely listed as activators. hit rate 0.13% among 340,000. AID 624287, 2012; active = well fitted activation curve with a large enough effect; inconclusive = small, poorly fitted or top-dose-only effect, or another doubt; inactive = no such curve, though single readings can be large or run the other way; cell line not stated here;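 also: phosphodiesterase inhibitor Ro 20-1724 added with compounds to block cAMP breakdown; nearly all actives have a fitted effect of over 60% in size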
#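 Cells in DMEM/10% FBS with G418 were pretreated with compounds in DMSO plus […] (300 uM stock) for 30 min at 37C. cAMP was measured by HTRF (cAMP-d2 plus anti-cAMP antibody-K) after 30 min at room temperature.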
# FUS yeast rescue: qHTS for Suppressors of FUS Proteinopathy: Primary screen using FUS-linked yeast assay. S. cerevisiae FUS-expressing, growth rescue, OD600, 24 h. Potency, µM (doses to about 76.6 µM), usual class: activators. hit rate 0.24% among 390,000. AID 1347120, 2019;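 also: plate controls were DMSO vehicle for no effect and reference control for full effect; nearly all actives have a fitted effect of over 55% in size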
#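 Yeast FUS proteinopathy model; galactose-induced FUS (2%), starting OD 0.005. Cpds in dilution series, 24hr, 30C, 99% humidity. Abs 600 nm growth. Pos ctrl CP55940 (top 92uM final); neg ctrl DMSO.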
# * = called active by the depositor; i = inactive; ? = inconclusive; / = not tested or not shown; ! = repeats disagree; [ ] = dose if it differs, or a comment. Unless noted, calls follow the shape of the dose curve; as a rule, active = well fitted curve in the direction sought with a large enough effect; inconclusive = small, poorly fitted or top-dose-only effect, or another doubt; inactive = no such curve, though single readings can be large; an effect the other way counts as inactive or inconclusive. Potency is read from the fitted curve at half-maximal effect.
SMILES,Mito fusion yeast,ALOX12 inh,gsp antagonist,gsp ag,FUS yeast rescue
c1cncc(-c2ccc3ncnc(NC4CCNCC4)c3c2)c1,/,-23%,/,/,/
O=C1NC2=C(CCc3ccccc32)C(c2ccc(Br)cc2)N1 (configuration not stated),-6%,?,0%,-22%,/
O=C(O)c1cc(C(=O)O)c(-c2ccccc2)c(C(=O)O)c1,-1%,-15%,15%,1%,i
CC(CNC(=O)c1cc(COc2ccc3ncccc3c2)on1)c1ccccc1 (configuration not stated),?,?,32µM*,-2%,/
O=C(Nc1ccc2oc(-c3ccncc3)nc2c1)c1c(F)c(F)c(F)c(F)c1F,0%,-20%,8%,19%,i
O=C(/C=C/c1cccc(O)c1)c1cccnc1,-9%,-10%,6%,14%[15.4 µM],i
Cc1ccc(C(=O)CSC2=C(C#N)C(c3ccco3)CC(=O)N2)c(C)c1 (configuration not stated),0%,50µM*,17%,-5%,?
COc1ccc(Cl)cc1NC(=O)c1ncoc1-c1ccc(OC)c(OC)c1,/,30%,/,/,/
CC(=O)c1c(N2CCN(c3cccc(Cl)c3)CC2)nc(=S)n(-c2ccccc2)c1C,-16%,35µM*,-9%,-36%,i
Cc1nnc(SCC(=O)Nc2cc(C(C)(C)C)nn2-c2ccccc2)s1,-1%,3%,1%,-36%,/
Cn1c(=O)c2cc(NC(=O)Cc3ccccc3F)ccc2n1-c1ccc(C(C)(C)C)cc1,/,-5%,/,/,?
O=S1(=O)CC(N2CCSCC2)CN1Cc1cn(Cc2cccc(C(F)(F)F)c2)nn1 (configuration not stated),/,-5%,/,/,i
O=C(Nc1ccc(C2CC2(Cl)Cl)cc1)c1ccccc1Br (configuration not stated),14µM*,-10%,-16%,-15%,/
COc1cccc2sc(=NC(=O)CS(=O)(=O)c3ccc(F)cc3)n(C)c12,6%,7%,-6%,25%,i
CCCCn1c(=O)[nH]c(=O)c2c1nc(-c1ccsc1)n2Cc1ccccc1,6%,-15%,-2%,-11%,i
COc1cccc2cc(C(=O)C3=C(O)C(=O)N(c4cc(C)on4)C3c3cccs3)oc12 (configuration not stated),0%,?,-12%,7.9µM*,i
CCCOc1ccc(CN(C(=O)c2nc(SC(C)C)ncc2Cl)C2CCS(=O)(=O)C2)cc1 (configuration not stated),/,-15%,/,/,35µM*
O=C(Nc1ccc(N2CCN(C(=O)c3ccccc3)CC2)cc1)c1cc2ccccc2o1,-4%,15%,35µM*,-10%,i
CC(NC(=O)c1nn(C(C)C)c(=O)c2ccccc12)c1cccs1 (configuration not stated),/,-2%,/,/,/
O=C(C1CCN(S(=O)(=O)c2cccc3cccnc23)CC1)N1CCN(c2ccccn2)CC1,5%,0%,-14%,11%[15.4 µM],i
CC(C)NC(=O)N[C@H]1CCN2C(=O)c3cc(-c4ccc(F)cc4F)ccc3NC(=O)[C@H]12,/,3%[176 µM],/,/,/
Cc1cc(C)cc(NC(=O)Cn2c(-n3nc(C)cc3C)nc(-c3ccccc3)cc2=O)c1,/,-1%,/,/,/
O=C(NC1CCCC1)C1CCN(c2ncnc3nc[nH]c23)CC1,/,6%,/,/,/
CCN(CC)c1ccc(SS(=O)(=O)O)cc1,4%,25µM*!,-2%,-27%,?
CCN1CCN(c2nc3ccccc3nc2NS(=O)(=O)c2cc(Cl)ccc2Cl)CC1,/,25µM*,/,/,/
SMILES,Mito fusion yeast,ALOX12 inh,gsp antagonist,gsp ag,FUS yeast rescue
CC(C)c1nc2c(c(-c3ccc(O)cc3)n1)CN(Cc1ccc(N(C)C)cc1)CC2,/,34%,/,/,/
CC(C)N(C(=O)COc1ncnc2ccc(Br)cc12)c1ccccc1,/,2%,/,/,/
COC(=O)c1c(C)[nH]c(C(=O)C(C)OC(=O)C2CC(=O)N(c3ccc(C)cc3)C2)c1C (configuration not stated),7%,94%,40µM*,28%,?
Cc1ccc(NC(=O)Cn2c(=O)n(-c3ccccc3)c(=O)c3ccc(C(=O)NCc4ccc5c(c4)OCO5)cc32)cc1,/,-24%,/,/,i
Fc1ccccc1-n1c(C23CC4CC(CC(C4)C2)C3)n[nH]c1=S,/,14µM*,/,/,/
CC[n+]1c(/C=C/Nc2ccccc2)sc2ccccc21,-1%,?,45µM*,10%,i
Cc1nc2cc(NC(=O)C3CC(=O)N(c4cccc(Br)c4)C3)ccc2o1 (configuration not stated),/,-6%,/,/,/
CCn1nccc1C(=O)N1CCC2(CC1)NC(=O)N(c1ccccc1)N2,/,5.6µM*,/,/,/
COc1ccc(Nc2nc(NCCO)nc(N3CCCC3)n2)cc1,/,-13%,/,/,i
CCC(=O)N1N=C(c2ccccc2NS(=O)(=O)c2ccccc2)CC1c1ccccc1 (configuration not stated),/,-13%,/,/,/
CCCCNC(=O)/C(C#N)=C/c1ccc(F)cc1F,?,?,11µM*,-1%[15.4 µM],i
N#Cc1ccnc(N2CCN(C(=O)Nc3cccnc3)CC2)c1,/,-2%,/,/,/
CCOc1ccc(-c2cc(C(=O)NCCCOC)c3ccccc3n2)cc1,/,-8%,/,/,/
C/C(=N\NC(=O)c1ccc(C)cc1)c1ccc(C)s1,/,41%,/,/,/
O=C(Oc1cc(-c2ccccc2)no1)c1ccc(Cl)cc1,0%,32µM*,1%,-14%,i
Clc1ccccc1-c1cc(NCc2cccnc2)ncn1,/,-18%,/,/,/
COC(=O)C1=C(C)N(Cc2ccc(Cl)cc2)C(=S)NC1c1ccc(Cl)cc1 (configuration not stated),/,32µM*,/,/,/
O=C(C1=C(O)C(=O)N(CCN2CCOCC2)C1c1cccc(F)c1)c1cc2ccccc2o1 (configuration not stated),3%,-28%,6%,7.1µM*,i
CC(NC(=O)NC12CC3CC(CC(C3)C1)C2)c1ccc(Br)cc1 (configuration not stated),/,-10%,/,/,/
Cc1ccc2c(c1)CCCN2C(=O)c1ccoc1C,-3%,-22%,-18%,8%,5.6µM*
COc1ccccc1N1CCN(CC(=O)c2cc(C)n(C3CCS(=O)(=O)C3)c2C)CC1 (configuration not stated),/,-18%,/,/,/
CC(C)(C)n1nc2c(c1NC(=O)c1ccc(S(=O)(=O)N3CCCC3)cc1)CSC2,0%,12%,-5%,3%,16µM*
Cc1cc(NC(=O)CSc2nc(C(C)(C)C)nc3ccccc23)no1,-6%,-5%,22%,25µM*,i
CCN(/C=N/c1sc2c(c1C#N)CCCCC2)CC,-3%,45µM*,-7%,0%,i
COc1ccc(-c2cc(C(=O)Nc3ccc(C)c(N)c3)c3ccccc3n2)cc1,2%,?,-16%,-3%[15.4 µM],14µM*
CCOc1ccc(C(=O)Nc2ccc(N3CCCC3)cc2)cc1,-5%,?,3%,13%,35µM*
CCC(C)Nc1nc(-c2c[nH]c3ccccc23)cs1 (configuration not stated),-7%,50µM*,-14%,0%[15.4 µM],i
